In the library only some 9.3% were active in any assay of this set; here they are far more common.
VACV Venus inh: vaccinia inhibition (Venus reporter); Vaccinia virus Venus reporter expression, fluorescence; AID 720580; hit rate 0.46% among 330,000; Potency, µM (highest dose often 36.5 µM), for inactives: at the highest dose activity change, negative = inhibition, most hits filed as inhibitors; calls by dose curve; tested in A549 cells; also: potency is read from the fitted curve at half-maximal effect; nearly all actives have a fitted effect of over 30% in size
HCMV inh: inhibitors of human cytomegalovirus; HFF cells, HCMV-luciferase reporter, 72 h; stronger effect = lower value; hit rate 4.5% among 410,000; activity change, negative = inhibition, % at 57.5 µM; AID 1259415; in the data active = activity change below about -60%; inconclusive = no clear call, values can overlap the other calls; inactive = above about -39%
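Luciferase read-out from HCMV-luciferase-infected HFFs (MOI 1 PFU/cell) 72 h post infection at 37C; compounds added after 16 h cell attachment; activity normalized between buffer-only basal and Salinomycin (10uM) inhibitor controls.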
Sm TGR inh: inhibitors of Schistosoma mansoni thioredoxin glutathione reductase; purified TGR, DTNB reduction, TNB absorbance 405 nm; Potency, µM (doses to about 114 µM), for inactives: top-dose activity change, negative = inhibition, actives largely listed as inhibitors; hit rate 3% among 360,000; AID 485364; also: potency is read from the fitted curve at half-maximal effect; nearly all actives have a fitted effect of over 60% in size
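Kinetic colorimetric format: TGR-catalysed, NADPH-driven DTNB reduction monitored via TNB absorbance. Enzyme dispensed at 20 nM; compound exposure 15 min at room temperature before reaction start.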
Vaccinia mCherry: inhibitors of vaccinia virus infection (mCherry reporter signal). Vaccinia virus mCherry reporter infection, fluorescence. Potency, µM (doses to about 36.5 µM), for inactives: at the top dose activity change, negative = inhibition, usual class: inhibitors. hit rate 0.63% among 310,000; calls by dose curve; tested in A549 cells; also: potency is read from the fitted curve at half-maximal effect; nearly all actives have a fitted effect of over 35% in size
FMDV antiviral: antivirals against foot and mouth disease virus; Potency, µM (top dose mostly 57.9 µM), for inactives: top-dose activity change, negative = inhibition, hits mostly inhibitors; hit rate 1.2% among 410,000; FMDV antiviral cell-based qHTS; calls by dose curve; tested in HEK293T cells; also: read-out not given here; potency is read from the fitted curve at half-maximal effect; nearly all actives have a fitted effect of over 45% in size
HCV inh: HCV inhibition | Huh7.5.1 HCVcc-Cre infection, luciferase reporter, 44 h | Potency, µM (titrated, usually from 41.8 µM), inactives show at the top dose activity change, negative = inhibition, actives largely listed as inhibitors | hit rate 3.4% among 340,000 | AID 651820; also: potency is read from the fitted curve at half-maximal effect
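Cells seeded at 1,000/well and cultured 4 h, then compounds added followed by HCVcc-Cre virus (~0.5 moi). After 44 h further culture, luciferase substrate was added, plates held 15 min at room temperature, and luminescence read for 15 sec.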
The depositor's hits bear a star; i = inactive; u = inconclusive; x = not tested or not shown; [ ] = another dose, or the depositor's remark. Unless noted, calls follow the shape of the dose curve; as a rule, active = well fitted curve in the direction sought with a large enough effect; inconclusive = small, poorly fitted or top-dose-only effect, or another doubt; inactive = no such curve, though single readings can be large; an effect the other way counts as inactive or inconclusive. % is scaled to controls: 0 for no effect and ±100 for the full control effect.

SMILES	VACV Venus inh	HCMV inh	Sm TGR inh	Vaccinia mCherry	FMDV antiviral	HCV inh
COc1cc(C(=O)OCCCN2CCCN(CCCOC(=O)c3cc(OC)c(OC)c(OC)c3)CC2)cc(OC)c1OC	-9.5%	170.5	x	-6.4%	-15.1%	8.91µM*
Cc1ccn(CCC(=O)N2CCCC(CCC(=O)NCc3ccc(F)c(F)c3)C2)n1 (stereo not drawn)	-9.4%	-0.5	1.4%	-23.9%	10.6%	8.6%
C[n+]1ccc(/C=C/c2c[nH]c3ccc(F)cc23)cc1	x	-96.7*	-18.6%	x	u	1µM*
O=C(Nc1nncs1)C(Sc1ccccc1)c1ccccc1 (stereo not drawn)	-4.8%	-15.6	-5.4%	i	-10.0%	8.7%
CCn1c(=O)c2cc(C(=O)NC3CCC(C)CC3)sc2c2ccccc21 (stereo not drawn)	-15.8%	-66.7*	5.9%	-2.1%	-2.7%	x
Cc1cccc(OCCCC(=O)Nc2ccc(Cl)c(S(=O)(=O)N3CCOCC3)c2)c1	x	-36.8	2.3%	x	u	7.94µM*
CCN1CC2=C(OC(N)=C(C#N)C2c2ccccc2)/C(=C\c2ccccc2)C1 (stereo not drawn)	-13.2%	-18.4	u	x	22.4µM*	u
O=C1S/C(=C/c2ccc(N3CCOCC3)o2)C(=O)N1Cc1ccc(F)cc1	x	-35.8	1µM*	x	13.1%	u
COc1ccc(C2c3c4c(n(C)c3CCN2C)CCN(C)C4c2ccc(OC)cc2)cc1 (stereo not drawn)	x	-25.0	-8.0%	x	6.6%	12.6µM*
COc1cccc(N2CCN(C(=O)c3c(C)oc4ncnc(N5CCCCC5)c34)CC2)c1	-10.9%	-38.7	-8.5%	-14.4%	0.0%	x
N#Cc1ccc(NC(=O)c2ccc3c(c2)nnn3C2CCCC2)cc1	0.7%	-9.5	4.47µM*	-6.3%	-15.3%	x
COc1ccc(NS(=O)(=O)c2cccc(C(=O)NNC(=O)c3ccc(NC(C)=O)cc3)c2)cc1	-1.9%	-24.0	-6.3%	-15.5%	-26.4%	-12.9%
COc1cccc(C2CC(c3cccs3)=NN2C(=O)CCC(=O)O)c1OC (stereo not drawn)	-5.3%	91.0	-2.0%	i	-0.5%	0.1%
CC(C)c1ccccc1NC(=O)Nc1ccc(F)cc1F	-19.2%	-33.8	0.0%	-8.3%	-5.5%	-5.4%
Cc1cc(C(=O)OCC(=O)NCc2ccc(Cl)cc2Cl)c(C)o1	x	-9.4	-18.2%	x	4.0%	0.4%
COc1ccc(C2=Nc3ccccc3N(C(=O)c3ccc(C(F)(F)F)cc3)C2C(=O)NCc2ccccc2)cc1 (stereo not drawn)	u	u	x	-27.3%	4.9%	x
COC(=O)Cc1c(C)[nH]n(-c2cc(Cl)cc(Cl)c2)c1=O	-11.3%	-14.9	-28.7%	i	-22.1%	-0.7%
O=C(Nc1cccc(Cl)c1)N1CCC(CO)(CCOc2ccccc2)CC1	-10.6%	1.5	4.3%	i	-0.8%	-18.3%
Cc1ncc(CN2CCCC(C(=O)Nc3ccc(-c4cscn4)cc3)C2)cn1 (stereo not drawn)	-14.2%	-3.0	-22.2%	-11.4%	14.7%	5.7%
Cn1nnnc1Sc1c(Cl)cccc1[N+](=O)[O-]	-28.8%	-91.4*	-12.0%	-29.3%	0.7%	0.6%
S=C(NCc1ccccc1)NCc1ccc(Cl)cc1	-15.1%	u	-14.3%	-9.8%	0.7%	2.7%
Clc1ccc(C2[C@H]3CN(Cc4cccnc4)[C@H](c4ccccc4)C34CC2(c2cccnc2)C4)cn1 (stereo partly drawn)	u	-15.4	u	i	u	-19.9%
O=S1(=O)CCOC[C@H](Cc2ccccc2)N1Cc1cccc(F)c1	-15.0%	-18.3	x	-5.5%	-14.7%	7.0%
CCn1cnc2sc(C(=O)Oc3cccc(C)c3)c(C)c2c1=O	-8.2%	-9.9	-0.3%	i	13.0%	1.41µM*
COc1ccc(/C=C2\N=C(C)OC2=O)cc1[N+](=O)[O-]	-19.8%[7.34 µM]	22.6	10µM*	i[7.34 µM]	-9.7%	1.0%
SMILES	VACV Venus inh	HCMV inh	Sm TGR inh	Vaccinia mCherry	FMDV antiviral	HCV inh
CC1(C)N(O)C(c2ccc(C(=O)O)cc2)=[N+]([O-])C1(C)C	x	x	x	x	-24.8%	x
CCOc1ccc(C2c3c(-c4ccc(C)cc4)n[nH]c3C(=O)N2c2ccc(Cl)cc2)cc1 (stereo not drawn)	u	-105.9*	2.9%	u	-20.8%	x
COc1cc(C)ccc1OCCSc1nc2ccc(NC(=O)c3ccco3)cc2s1	-19.6%	-61.4*	12.4%	i	u	x
O=C(O)c1ccc(-c2ccc(/C=c3/sc4nc5ccccc5n4c3=O)o2)cc1Cl	15.9%	-2.7	28.2µM*	-11.8%	18.2%	19.1%
COc1cccc(C(=O)CN2CCN(S(=O)(=O)c3ccc(Br)cc3)CC2)c1	1.1%	x	14.1µM*	x	-7.8%	20.4%
O=C(N/N=C/c1ccccc1O)C1CC(=O)N(c2ccc(F)cc2)C1 (stereo not drawn)	u	17.1	4.3%	14.1µM*	5.6%	u
COC(=O)[C@@]12C[C@@H](CC(=O)NCc3ccc(C)o3)C(=O)N(Cc3ccccc3)C1=CCC(C)(C)C2	u	-19.2	x	u	-13.9%	x
O=C(NCc1ccccc1Cl)c1nnc(CS(=O)(=O)c2ccccc2)o1	-11.6%	-99.4*	-15.9%	i	-15.3%	1.2%
O=C(Cc1ccccc1)N/N=C/c1ccc([N+](=O)[O-])s1	u	-29.3	-28.4%	x	u	11.2µM*
O=[N+]([O-])c1cc(C(F)(F)F)cc([N+](=O)[O-])c1NCCNC(=S)Nc1cccc(F)c1	x	-10.0	5.7%	x	0.0%	u
C#CC(C)(CC)NC(=O)c1cc2c(n(-c3ccc(Cl)cc3)c1=O)CC(C)(C)CC2=O (stereo not drawn)	-11.7%	18.1	0.8%	-1.4%	-12.4%	x
Cc1ccc(NC(=O)c2cccc(OCc3c(C)noc3C)c2)c(C)c1	x	-14.7	5.4%	x	-15.4%	u
CCOc1ccc(NS(=O)(=O)c2ccc3[nH]c4c(c3c2)CCCC4)cc1	-14.3%	1.7	8.6%	-20.2%	41.7%	x
COc1ccc(-c2nc(C)ncc2N=Nc2ccccc2)cc1	-2.2%	-35.0	13.6%	x	-14.3%	31.6µM*
CCOc1cc(C2C(C(=O)OC)=C(C)NC3=C2C(=O)c2ccccc23)ccc1OC (stereo not drawn)	-11.6%	18.4	8.4%	-17.0%	-13.7%	x
Cc1cc(-n2c(SCc3ccccc3F)nc3n[nH]c(C)c3c2=N)ccc1Cl	-22.2%	-33.6	5.0%	-17.1%	u	10µM*
O=C1NC(=O)N(c2ccc(Cl)cc2)C(=O)/C1=C\c1ccc(Sc2nc3ccccc3[nH]2)o1	402.0%	-9.3	8.91µM*	104.6%	-15.3%	3.1%
O=C(C[C@H]1C(=O)N(Cc2cccnc2)C[C@@H]1Cc1ccccc1)Nc1ccccc1	-9.7%	-23.4	x	-14.8%	-20.6%	x
CC(C)(C)c1ccc(C(=O)NCCOc2ccccc2F)cc1	-19.2%	-69.5*	3.7%	-11.9%	35.5µM*	-3.4%
Cc1cc(SCC(=O)N/N=C/c2ccc(O)c(O)c2)nc2ccccc12	1.7%	-16.4	-39.5%	u	3.1%	u

Screening results from PubChem BioAssay.
